VP16 counter – Gal4-VP16 reporter inhibition counter-screen. Drosophila S2 Gal4-VP16 UAS-luciferase, luminescence, 20 h. Potency, µM (highest dose often 53.6 µM), inactives show top-dose activity, negative = inhibition, most hits filed as inhibitors. hit rate 3.5% among 310,000. AID 2546;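 also: Gal4-VP16 expression switched on by copper sulfate through the metallothionein promoter; potency is read from the fitted curve at half-maximal effect; % is scaled to controls: 0 for no effect and ±100 for the full control effect; nearly all actives have a fitted effect of over 50% in size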
RORg inh – ROR gamma (mouse) transcription inhibition | hit rate 5.4% among 310,000 | AID 2551 | Potency, µM (doses to about 53.6 µM), inactives show at the highest dose activity change, negative = inhibition, actives largely listed as inhibitors | P51450 | Drosophila S2 Gal4-RORgamma UAS-luciferase reporter, 20 h; also: potency is read from the fitted curve at half-maximal effect; % is scaled to controls: 0 for no effect and ±100 for the full control effect; nearly all actives have a fitted effect of over 60% in size
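Luminescence from a UAS-regulated Photinus luciferase reporter in stably transfected Drosophila Schneider cells is measured; decreased signal marks ROR gamma inhibition. Fusion expression is induced by 700 uM copper sulfate for 20 hr.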
PKM2 act – increases activity of human pyruvate kinase M2 | Potency, µM (titrated, usually from 57.5 µM), for inactives: at the highest dose activation, actives largely listed as activators | AID 1631 | hit rate 0.34% among 260,000 | purified PKM2, Kinase-Glo ATP luminescence, activation; response scale: 0% is enzyme alone, no compound; also: potency is read from the fitted curve at half-maximal effect; % is scaled to controls: 0 for no effect and ±100 for the full control effect; nearly all actives have a fitted effect of over 55% in size
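Purified hPK-M2 (>95%) run at intermediate activity with 0.1 mM ADP and 0.5 mM PEP in 50 mM imidazole pH 7.2, KCl, MgCl2; 1 h room temperature. ATP formed read by Kinase-Glo luminescence; normalized to uninhibited and no-enzyme controls.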
Six1-Eya2 inh – blocks human Six1 binding to Eya2 | hit rate 0.56% among 360,000 | Q15475+O00167 | AlphaScreen GST-Six1/His-Eya2 binding, biochemical; hits give low values | activity change, % (test concentration not listed); in the data active = activity change below about -65%; inconclusive = mostly about -30% to -63%; also: % is scaled to controls: 0 for no effect and ±100 for the full control effect
Target sequence (O00167 whole entry, looked up): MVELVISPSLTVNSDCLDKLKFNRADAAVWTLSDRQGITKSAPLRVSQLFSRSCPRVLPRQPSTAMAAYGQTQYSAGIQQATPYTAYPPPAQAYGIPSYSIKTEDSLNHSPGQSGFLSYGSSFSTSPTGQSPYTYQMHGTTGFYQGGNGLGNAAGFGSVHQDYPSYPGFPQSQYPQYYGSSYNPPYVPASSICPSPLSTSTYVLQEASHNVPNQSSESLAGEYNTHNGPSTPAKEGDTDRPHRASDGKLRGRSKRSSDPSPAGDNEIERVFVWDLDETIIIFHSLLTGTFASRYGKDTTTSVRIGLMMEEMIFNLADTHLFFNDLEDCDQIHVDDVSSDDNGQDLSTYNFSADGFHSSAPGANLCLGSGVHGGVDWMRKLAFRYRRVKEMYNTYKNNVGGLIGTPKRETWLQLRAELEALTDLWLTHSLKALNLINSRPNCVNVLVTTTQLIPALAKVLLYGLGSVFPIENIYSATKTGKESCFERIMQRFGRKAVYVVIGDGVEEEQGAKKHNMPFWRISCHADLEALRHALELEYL
Target sequence (Q15475 whole entry, looked up): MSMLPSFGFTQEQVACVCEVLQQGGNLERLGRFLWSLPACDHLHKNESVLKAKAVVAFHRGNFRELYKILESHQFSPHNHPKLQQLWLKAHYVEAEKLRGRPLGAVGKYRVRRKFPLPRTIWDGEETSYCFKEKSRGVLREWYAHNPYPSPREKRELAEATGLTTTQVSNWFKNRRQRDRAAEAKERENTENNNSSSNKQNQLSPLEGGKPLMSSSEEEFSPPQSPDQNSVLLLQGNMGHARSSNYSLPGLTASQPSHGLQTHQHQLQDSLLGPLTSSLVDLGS
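Six1/Eya2 binding was read as AlphaScreen signal after compounds were pinned into GST-Six1 plus His-tagged Eya2 (5X stock 250/500 nM) in pH 8.0 Tris/NaCl/TCEP buffer, beads added, then incubated 1 h, 37 C, dark.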
CtBP-E1A blk – inhibitors of CtBP/E1A interaction. AlphaScreen GST-E1A/His-CtBP binding, 1536-well; hits give low values. activity change, % (test concentration not listed). hit rate 0.49% among 340,000. AID 651724; in the data active = activity change below about -65%; inconclusive = mostly about -30% to -63%; also: % is scaled to controls: 0 for no effect and ±100 for the full control effect
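GST-E1A and His-tagged CtBP (125 nM each as 5X stock) were preincubated with pin-transferred compound for 2 h at 37 °C in the dark, then glutathione donor and nickel acceptor beads were added for 1 h before AlphaScreen reading.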
HeLa viability – counter-screen for pyruvate kinase M2 activators: HeLa cytotoxicity; AID 1898; shares compounds with PKM2 act; activity change, negative = cytotoxicity, % at 57.5 µM; HeLa viability, CellTiter-Glo ATP luminescence, 24 h; 230 tested, under 10 active; also: % of control where 0% means no effect
An asterisk follows results filed as active; u = inconclusive; x = no result given; [ ] = dose if it differs, or a comment. Most compounds without a hit are left out; they make up all but 5.6% or so of the library. Unless noted, calls follow the shape of the dose curve; as a rule, active = well fitted curve in the direction sought with a large enough effect; inconclusive = small, poorly fitted or top-dose-only effect, or another doubt; inactive = no such curve, though single readings can be large; an effect the other way counts as inactive or inconclusive.

SMILES	VP16 counter	RORg inh	PKM2 act	Six1-Eya2 inh	CtBP-E1A blk	HeLa viability
Cc1ccc(-n2[nH]c(C)c(C=NCc3ccncc3)c2=O)cc1	-16%	6%	-7%	6	2	x
COc1ccc2[nH]c(=O)c(-c3noc(-c4ccccc4)n3)cc2c1	-1%	15%	11µM*	-15	-12	-27
Cc1cc(/C=C2/NC(=O)NC2=O)c(C)n1-c1sc2c(c1C#N)CCCC2	0%	11µM*	7%	-11	-11	x
CC(O)c1nc2ccccc2n1Cc1nnc(-c2ccc(Cl)cc2)o1 (stereo not drawn)	-1%	24%	7.9µM*	3	2	0
CN(C)/C=N/C(=S)Nc1cc(Cl)cc(Cl)c1	-1%[10 µM]	20%	3%	-1	-24	x
O=C(Nc1nnc(-c2ccco2)o1)c1ccc(Cl)cc1	0.63µM*	0.35µM*	-3%	-1	-17	x
C[C@@H]1CN([C@@H](C)CO)C(=O)Cc2cc(NC(=O)C3CCCCC3)ccc2O[C@H]1CN(C)S(=O)(=O)c1ccccc1	x	x	x	-4	0	x
CCOC(=O)c1ccc(NC(=O)c2nc[nH]c2C(=O)NCCCNC(=O)c2[nH]cnc2C(=O)Nc2ccc(C(=O)OCC)cc2)cc1	x	x	x	3	5	x
CCOC(=O)c1cnc(Cc2ccccc2)[nH]c1=O	-11%	-1%	-4%	7	-1	x
O=S(=O)(c1ccc2c(c1)OCCO2)C1CCN(S(=O)(=O)c2c(F)cccc2F)CC1	x	x	x	x	x	u
C[C@H]1CN(S(=O)(=O)c2c(F)cccc2F)CCN1S(=O)(=O)c1ccc2c(c1)OCCO2	x	x	x	x	x	0
C/C(=N\NC(=S)NCc1ccccc1)c1ccc(Br)cc1	0.5µM*	0.28µM*	4%	-10	-21	x
C/C(=N\NC(=O)c1ccco1)c1cc2ccccc2o1	-9%	0%	-13%	-10	0	x
O=C(CCOc1ccccc1)Nc1ccnn1C1CCN(CCc2ccccc2)CC1	2%	-4%	x	-1	-14	x
Cc1cc2c(s1)c1cnn(Cc3cccc(Cn4ncc5c6sc(C)cc6n(C)c5c4=O)c3F)c(=O)c1n2C	x	x	x	x	x	6
COc1ccc(NC(=O)CCSCCc2ccccn2)cc1OC	-2%	12%	6%	11	4	x
CC(=O)Nc1ccccc1NC(=O)C/C(C)=N/NC(=O)c1ccc([N+](=O)[O-])c(Cl)c1	-8%	u	-7%	-9	0	x
CCn1c(N)c(C(=O)NCc2ccco2)sc1=S	1%	21%	3.5µM*	-6	-8	-26
CS(=O)(=O)Nc1ccc(C2=NN(C(=O)c3ccco3)C(c3ccccc3F)C2)cc1 (stereo not drawn)	-12%	u	3.2µM*	-6	-3	0
CNc1nc(NC#N)nc(SC)n1	-9%	10%	-1%	0	-10	x
CCOC(=O)c1sc(Nc2nc3cc4c(cc3s2)OCO4)cc1C	6.3µM*	5µM*	7%	2	-6	x
COc1ccc(/C=N/NC(=O)c2cccnc2)cc1CSc1ccccn1	7%	-4%	3%	-6	-10	x
Cc1cccc(NS(=O)(=O)c2cc3c(cc2C)NC(=O)CO3)c1	2%	-18%	0.71µM*	2	-12	-15
COc1ccc(Cn2ncc3c4sc(C)cc4n(C)c3c2=O)cc1F	x	x	x	x	x	11
COc1cccc(-c2nn(C)c3sc(C(=O)NCc4ccc(C)o4)cc23)c1	20µM*	8%	2.5µM*	u	u	u
SMILES	VP16 counter	RORg inh	PKM2 act	Six1-Eya2 inh	CtBP-E1A blk	HeLa viability
O=c1c2ccc(Cl)cc2[nH]c(=S)n1Cc1cccnc1	u	5µM*	3.2µM*	16	18	3
O=c1c(Cc2ccc(Cl)cc2)c(O)ccn1Cc1ccncc1	-17%	38%	8.9µM*	7	6	-3
Cn1c(-c2sc3cc(C(F)(F)F)cnc3c2-c2ccccn2)n[nH]c1=S	3%	u	-8%	0	-5	x
CN(C)Cc1ccccc1-c1cc(N(C)C)ncn1	2%	-3%	x	x	x	x
O=C(COc1ccc(Br)cc1Cl)NC(=S)Nc1ccccn1	u	u	1%	-1	-2	x
Clc1ccc(OCc2nc(-c3ccccn3)no2)c(Br)c1	u	u	5%	-6	-1	x
COc1cccc(S(=O)(=O)Nc2ccc(C(=O)N3CCN(C(=O)c4ccco4)CC3)cc2)c1	u	u	1.4µM*	-2	-4	-2
COCCCNC(=O)C(=O)N/N=C/c1cc2c(cc1Br)OCO2	-19%	10%	-1%	-13	1	x
O=S(=O)(NC1CCN(S(=O)(=O)c2c(F)cccc2F)C1)c1ccc2c(c1)OCCO2 (stereo not drawn)	x	x	x	x	x	u
COCOCCn1cc(CN2CCS(=O)(=O)N(Cc3ccc(-c4ccncc4)cc3)C(C(C)C)C2=O)nn1 (stereo not drawn)	x	x	x	3	1	x
CC(C)(C)c1ccc(C(=O)Nc2ccc(C(=O)NCc3cccnc3)cc2)cc1	28µM*	u	2%	1	-5	x
Cc1ccccc1NS(=O)(=O)c1ccc2c(c1)n(C)c(=O)n2C	15%	32%	2.5µM*	72	2	3
Cc1cc2c(s1)c1cnn(Cc3c(F)cccc3F)c(=O)c1n2C	x	x	x	x	x	8
O=C(O)c1cc(-c2ccco2)nn1-c1cccc(Cl)c1	-3%	15%	25µM*	-10	0	-1
Cc1cc2c(s1)c1cnn(Cc3cc(C(F)(F)F)cc(Cl)c3F)c(=O)c1n2C	x	x	x	x	x	14
O=C(Nn1cc(C(=O)Nc2ccc(F)cc2F)c2ccccc2c1=O)c1cnccn1	u	11µM*	-4%	-72*	u	x
O=C1CN(S(=O)(=O)c2c(F)cccc2F)CCN1S(=O)(=O)c1ccc2c(c1)OCCO2	x	x	x	x	x	0
c1ccc2[nH]c(CSc3nnc(-c4ccncc4)o3)nc2c1	0%	u	1.8µM*	-19	5	-1
Oc1ccccc1CNc1cccc2cccnc12	u	u	19%	u	u	x
CCCCCn1ncc2c3sc(C)cc3n(C)c2c1=O	x	x	x	x	x	-14
Cc1cc(C)n(CC(=O)N/N=C/c2cc([N+](=O)[O-])ccc2O)n1	2.8µM*	2.8µM*	-3%	-88*	-91*	x
Cc1cccc(-c2nsc(SCC(=O)Nc3ccc4c(c3)OCO4)n2)c1	-5%	-13%	4%	-8	-7	x
O=C(Nc1ccc(-c2nc3ccccc3o2)cc1)C1CCCO1 (stereo not drawn)	u	-35%	-24%	-2	5	x
